Only some compounds are listed: those with a hit (about 3.3% of all), similar ones and a draw of the others.
SARS PLP yeast: qHTS of Yeast-based Assay for SARS-CoV PLP; hit rate 0.19% among 330,000; AID 485353, 2010; S. cerevisiae expressing SARS-CoV PLpro, growth rescue; Potency, µM (titrated, usually from 32.9 µM), for the others: at the top dose activity, positive = growth rescue, most hits filed as activators; calls by dose curve; further: 0% is about no effect; nearly all actives have a fitted effect of over 55% in size
Tb PYK inh: qHTS of Trypanosoma Brucei Inhibitors | pyruvate kinase (Trypanosoma brucei), Q57TT1 | TbPYK enzyme, Kinase-Glo Plus ATP luminescence, 45 min | Potency, µM (titrated, usually from 76.8 µM), inactives show at the top dose activity, negative = inhibition, usual class: inhibitors | hit rate 0.12% among 410,000 | AID 624173, 2012; further: on the % scale 0 is the no-effect control and ±100 the full control effect; nearly all actives have a fitted effect of over 50% in size
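Glycolytic pyruvate kinase of T. brucei was incubated with substrate, test compound and 130 uM ADP for 45 minutes at room temperature. Luminescent Kinase-Glo Plus signal was measured after 10 minutes.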
AmpC detergent: qHTS Inhibitors of AmpC Beta-Lactamase (assay with detergent); P00811; AID 485294, 2010; AmpC hydrolysis of nitrocefin, absorbance 480 nm, 0.01% Triton; hit rate 0.041% among 370,000; Potency, µM (titrated, usually from 114 µM), inactives show top-dose activity change, negative = inhibition, most hits filed as inhibitors;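 further: 0% = no-compound wells and -100% = no-enzyme wells; nearly all actives have a fitted effect of over 25% in size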
Target sequence (P00811 whole entry, looked up): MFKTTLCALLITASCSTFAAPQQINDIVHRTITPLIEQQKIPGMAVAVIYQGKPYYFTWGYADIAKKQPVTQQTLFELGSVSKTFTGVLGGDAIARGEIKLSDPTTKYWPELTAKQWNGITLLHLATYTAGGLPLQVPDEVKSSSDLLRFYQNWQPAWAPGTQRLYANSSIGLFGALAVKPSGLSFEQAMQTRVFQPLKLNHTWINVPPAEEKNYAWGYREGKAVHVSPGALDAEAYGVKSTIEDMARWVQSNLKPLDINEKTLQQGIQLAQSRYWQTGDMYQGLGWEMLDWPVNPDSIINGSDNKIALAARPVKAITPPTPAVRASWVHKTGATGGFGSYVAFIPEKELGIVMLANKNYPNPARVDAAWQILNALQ
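AmpC (5.3 nM in the dispensed reagent) in 20 mM phosphate pH 7.0 with 0.01% (detergent screen) or 0.0001% Triton X-100 was preincubated with compounds for 15 min at room temperature. Nitrocefin was then added from an 800 uM solution, and hydrolysis was followed at 480 nm.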
RE007 growth inh: qHTS Assay for Inhibitors of the HIV-1 protein Vpr; S. pombe RE007 Vpr strain, BacTiter-Glo ATP luminescence, 24 h; hit rate 0.21% among 360,000; Potency, µM (series often up to 92.2 µM), for the others: top-dose activity change, negative = less growth, actives largely listed as inhibitors; AID 651644, 2012; active means well fitted falling curve with a large enough effect; inconclusive means small, poorly fitted or top-dose-only effect; inactive means no such curve, though single readings can be large or run the other way; further: on the % scale 0 is the no-effect control and ±100 the full control effect; nearly all actives have a fitted effect of over 50% in size
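Fission yeast strain RE007, carrying one chromosomally integrated HIV-1 vpr copy, was seeded at OD 0.01 in PMG+AL medium with 23 nL pinned compound. After 24 h at 30 °C and 99% humidity, viability was read by BacTiter-Glo luminescence.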
AmpC no deterg: qHTS Inhibitors of AmpC Beta-Lactamase (assay without detergent) | Potency, µM (doses to about 57.1 µM), without a hit: at the highest dose activity change, negative = inhibition, actives largely listed as inhibitors | AmpC nitrocefin hydrolysis, absorbance 480 nm, 0.0001% Triton | P00811 | hit rate 0.52% among 330,000;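 further: plate controls were no compound for no effect and no enzyme for full effect; nearly all actives have a fitted effect of over 20% in size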
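AmpC (5.3 nM in the dispensed reagent) in 20 mM phosphate pH 7.0 with 0.01% (detergent screen) or 0.0001% Triton X-100 was preincubated with compounds for 15 min at room temperature. Nitrocefin was then added from an 800 uM solution, and hydrolysis was followed at 480 nm.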
Sm TGR block: qHTS Assay for the Inhibitors of Schistosoma Mansoni Peroxiredoxins; hit rate 3% among 360,000; Potency, µM (titrated, usually from 114 µM), for inactives: at the highest dose activity change, negative = inhibition, usual class: inhibitors; purified TGR, DTNB reduction, TNB absorbance 405 nm; Schistosoma mansoni thioredoxin glutathione reductase (TGR), Q962Y6; further: on the % scale 0 is the no-effect control and ±100 the full control effect; nearly all actives have a fitted effect of over 60% in size
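TGR 20 nM + NADPH 100 uM (dispensed conc.), cpd preinc 15 min RT; start with NADPH (500 uM addition) then DTNB (15 mM addition). Kinetic TNB absorbance, 405 nm filter. Four-parameter Hill fit across titration.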
* hit, by the source's call; ? = inconclusive; . = not tested or not shown; [ ] = another dose, or the depositor's remark. Unless noted, the call rests on the fitted dose curve; in most records, active means well fitted curve in the direction sought with a large enough effect; inconclusive means small, poorly fitted or top-dose-only effect, or another doubt; inactive means no such curve, though single readings can be large; an effect the other way counts as inactive or inconclusive. Potency means the concentration at half of the fitted maximal effect.

SMILES	SARS PLP yeast	Tb PYK inh	AmpC detergent	RE007 growth inh	AmpC no deterg	Sm TGR block
CCOC(=O)NC(c1ccc(C(C)C)cc1)C(Cl)(Cl)Cl (stereo not given)	-52.5%	2.3%	-3.3%	-18.1%	-29.3%	-15.9%
COc1ccc(-c2nc3scc(CCNS(=O)(=O)c4cccc(C(C)=O)c4)n3n2)cc1	.	-0.2%	-2.1%	.	.	-17.6%
COc1ccc(C(=O)Nc2cc(-c3nc4ncccc4o3)ccc2C)cc1Br	.	-2.8%	-3.2%	.	.	-9.8%
Cc1cccn2c(=O)c(C(=O)N3CCN(c4ccccc4F)CC3)cnc12	.	-1.3%	3.8%	.	.	35.3%
CCOC(=O)c1cc(-c2ccccc2)n(-c2cccc(C(=O)Nc3cccc(SC)c3)c2)c1C	.	6.4%[15.4 µM]	9.3%	.	.	11.8%
CCCCN(CC)C(=O)c1nn(C)c2c1CSc1ccccc1-2	.	1.6%	21.4%	.	.	44.7µM*
O=C(O)c1ccc2nc(-c3ccco3)c(-c3ccco3)nc2c1	0.2%	?	2.2%	-11.1%	-20.8%	0.501µM*
COc1ccc(-c2ccc(CCC(=O)O)n2-c2cc(OC)ccc2OC)cc1	.	-3.6%	.	0.5%	.	.
CC(=O)Nc1ccc(C(=O)CCl)cc1	1.0%	-1.1%	3.0%	-8.8%	-25.2%	12.6µM*
Cc1c(Cl)cccc1NC(=O)CNS(=O)(=O)c1cccs1	.	-3.0%	5.7%	.	.	0.5%
Cc1ccc2cc(C(c3nnnn3Cc3ccccc3)N3CCN(c4ccccc4)CC3)c(=O)[nH]c2c1 (stereo not given)	-0.8%	1.2%	4.8%	5.2%	-13.6%	22.4µM*
CCc1ccc(/C=N/NC(=O)c2c[nH]c3ccccc23)s1	8.5%	0.9%	-0.5%	4.7%	22.4µM*	-0.3%
O=C(C1=C(O)C(=O)N(CCc2ccccc2)C1c1ccncc1)c1cc2ccccc2o1 (stereo not given)	0.4%	0.7%	5.0%	12.4%	-23.7%	.
Brc1cccc(-c2n[nH]c(-c3ccccc3)n2)c1	-20.5%	1.3%	-3.6%	?	8.91µM*	10.5%
N#Cc1ccc2sn(-c3ccccc3)c(=O)c2c1	.	3.98µM*	.	7.94µM*	.	.
CCc1nc2ccc(C(=O)NCc3ccco3)cc2nc1CC	-4.7%	-1.8%	3.1%	-2.8%	-10.9%	28.2µM*
CC(=O)Cc1nsc(NC(=O)c2ccco2)n1	-2.8%	-2.0%	-11.5%	-14.5%	-14.1%	44.7µM*
Cc1cc(C)c(SSc2nnnn2-c2ccccc2)c(C)c1	.	3.55µM*	.	12.7%	.	.
CCOc1ccccc1CNC(=O)c1cc(-c2ccc(C)c(C)c2)nc2ccccc12	.	-7.2%	4.9%	.	.	-1.1%
CC(/C=N/NC(=O)c1cccnc1)=C\c1ccco1	1.8%	7.2%	?	7.5%	-11.4%	50.1µM*
N#C/C(=C/c1cn(Cc2ccc(F)cc2)c2ccccc12)C(=O)Nc1cccc(Cl)c1	.	-1.5%	12.6%	.	.	0.9%
Cc1nc2c(c(C)c1CCC(=O)NCc1ccc(Cl)cc1)c(=O)n(C)c(=O)n2C	.	-5.9%	22.0%	.	.	-1.4%
Fc1cccc(CSc2ccc(-c3ccco3)nn2)c1	-28.6%	-23.9%	0.0%	-21.9%	-27.3%	31.6µM*
NC(=O)c1cc2nc(-c3ccco3)cc(C(F)(F)F)n2n1	-28.8%	-1.8%	-6.5%	8.4%	-18.2%	?
COc1ccc(CN=Cc2c(O)[nH]c3ccccc23)cc1	-2.5%	-2.1%	?	-1.7%	-42.1%	3.7%
SMILES	SARS PLP yeast	Tb PYK inh	AmpC detergent	RE007 growth inh	AmpC no deterg	Sm TGR block
CN(C)C1(CNC(=O)C2CCN(S(=O)(=O)c3cc(Cl)ccc3Cl)CC2)CCCCC1	1.8%	1.1%	-5.6%	2.7%	5.6%	25.1µM*
O=C(CCN1C(=O)C2CC=C(Cl)CC2C1=O)NCc1ccco1 (stereo not given)	4.4%	-10.3%	-11.6%	-3.4%	-7.6%	?
COc1ccc(NC(=S)NC(NC(C)=O)C(Cl)(Cl)Cl)c([N+](=O)[O-])c1 (stereo not given)	4.0%	-12.7%	-6.7%	0.3%	-24.6%	-18.6%
Cc1cccn2c(=O)cc(COc3cccc(NC(=O)c4ccccc4F)c3)nc12	.	-1.8%	15.1%	.	.	-2.1%
O=C(Cn1cc(C(=O)C2CCCCC2)c2ccccc21)Nc1ccccc1Cl	.	0.0%	16.9%	.	.	0.4%
CCOC(=O)NC(C(Cl)(Cl)Cl)S(=O)(=O)c1ccccc1 (stereo not given)	-0.7%	12.4%	5.3%	-0.3%	-9.6%	25.1µM*
CCOc1ccc(N2CC(C(=O)NCc3ccco3)CC2=O)cc1 (stereo not given)	-11.2%	4.0%	-16.1%	0.5%	-1.4%	0.8%
CCc1cccc2c(-c3ccccc3)nc(SCC(=O)Nc3ccccc3OC)nc12	.	-5.2%	18.1%	.	.	6.1%
COc1ccc(N(C)C(=O)c2cn(C3CCCCC3)c(=O)c3c2c2ccccc2n3C)cc1	.	-10.4%	12.3%	.	.	4.7%
CC(=O)N(CCC(c1ccccc1)c1ccco1)Cc1cccs1 (stereo not given)	-0.1%	-3.8%	-0.5%	-6.2%	-10.3%	11.2µM*
COCC(C)OC(=O)c1c(N)n(Cc2ccco2)c2nc3ccccc3nc12 (stereo not given)	-2.4%	-0.5%	-4.4%	-2.3%	-22.4%	10µM*
C=C(C)C1CC=C(C)/C(=N/NC(=O)c2ccccc2[N+](=O)[O-])C1 (stereo not given)	0.5%	4.8%	5.0%	-21.2%	15.8µM*	3.1%
Cc1occc1-c1nnc(SCC(=O)c2ccccc2)n1CC1CCCO1 (stereo not given)	6.0%	-6.9%	-16.7%	-6.8%	95.0%	28.2µM*
COc1ccc(C(=O)NCC(=O)NC2=NCCS2)cc1	13.3%	0.5%	?	5.3%	35.5µM*	7.9%
Cc1cc(O)c(C(c2cccc(F)c2)N2CCC(C)CC2)c(=O)n1Cc1ccco1 (stereo not given)	.	3.3%	-0.7%	.	.	25.1µM*
CCOc1ccccc1NC(=O)Cn1c(=O)oc2cc(S(=O)(=O)NCc3ccccc3)ccc21	.	-0.3%[15.4 µM]	-6.5%	.	.	-1.1%
COc1cc2c(C(=O)NCc3ccc(C)o3)cn(CC(C)C)c(=O)c2cc1OC	-11.7%	-9.7%	?	3.9%	56.3%	10µM*
COc1ccc(NC(=S)NC(NC(=O)c2cccc(C)c2)C(Cl)(Cl)Cl)c([N+](=O)[O-])c1 (stereo not given)	0.5%	-2.8%	0.4%	6.6%	3.98µM*	0.0%
CCOc1ccc(C(C)=O)cc1COC(=O)c1ccccc1C(=O)N(C)Cc1ccccc1	-2.1%	-0.4%	-14.6%	3.6%	79.2%	20µM*
COc1ccc(C(c2nnnn2CCc2ccccc2)N2CCN(C3CCCC3)CC2)cc1 (stereo not given)	3.3%	0.3%	?	-8.4%	5.2%	-7.2%
